CHT inh = inhibitors of human choline transporter CHT. B-score at 10 µM. High affinity choline transporter 1 (Homo sapiens), Q9GZV3. hit rate 0.86% among 310,000. CHT-expressing cells, membrane potential dye, choline response; active compounds read low. AID 488975, 2010;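 active means B-score over 3 SD under the library average, and starting fluorescence ratio not unusually high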;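 further: choline stimulus applied at its EC90 after an EC20 pre-addition; B-score computed on integrated fluorescence ratio after choline addition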
TMEM16A inh = TMEM16A chloride channel inhibitors, primary screen, cell-based, HTS; Anoctamin-1 (Mus musculus), Q8BHY3; HEK293 TMEM16A/YFP iodide influx fluorescence, ionomycin; normalized B-score (activity score, 25-100; higher = stronger inhibition) at 10 µM; hit rate 1.2% among 310,000; AID 588511, 2011;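 active means ratio plate-corrected score three or more library SD toward inhibition, starting fluorescence score within five deviations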;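 further: score derived from kinetic fluorescence span divided by baseline fluorescence per well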
ANO1 activ = TMEM16A chloride channel activators or potentiators, primary screen, cell-based, HTS. hit rate 0.3% among 340,000. B-score at 10 µM. HEK293 TMEM16A/YFP-H148Q/I152L, iodide quench fluorescence; active compounds read low;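 active means fluorescence-ratio B-score plate-corrected deviation score at least 3 library SD below zero, with starting fluorescence score within 5 deviations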;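 further: channel opened by trigger with iodide after compound preincubation; score built on the fluorescence ratio of max minus min over baseline; more negative score means more quench and so TMEM16A activation or potentiation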
CHT PAM = CHT positive allosteric modulators, primary screen, cell-based, membrane potential dye, choline EC20. CHT-expressing cells; active compounds read high; LV-AA mutant CHT in HEK293 cells. B-score at 10 µM. hit rate 0.49% among 310,000. AID 488977, 2010;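 active means initial fluorescence not abnormally high and integrated response B-score, plate-corrected, over 3 SD above library mean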
TMEM16A reconf = TMEM16A chloride channel inhibitors, confirmation, cell-based, re-confirmation. HEK293 TMEM16A/YFP-H148Q, iodide quench fluorescence; ionomycin added to raise cell calcium. hit rate 39% among 2,300. shares compounds with TMEM16A inh. AID 652189, 2013. inhibition, % at 10 µM;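 active means mean duplicate percent inhibition, scaled so buffer wells are 0 and the reference blocker 100, over three buffer SD above buffer mean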
TMEM16A Ca cntr = calcium mobilization in TMEM16A/YFP HEK293 cells, confirmation, counter-screen for TMEM16A inhibitor project; hit rate 2% among 2,300; Fluo4 calcium mobilization; shares compounds with TMEM16A inh; AID 652231, 2013; calcium response (% of ionomycin), % at 10 µM;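 active means duplicate-averaged calcium signal over 20% of the ionomycin maximum, relative to buffer baseline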;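 further: each well's signal is peak minus trough fluorescence divided by its pre-addition baseline; 0% = buffer wells and 100% = ionomycin wells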
YFP-HEK293 quench = iodide YFP quench changes in parental YFP-HEK293, counter-screen for TMEM16A inhibitor project, cell-based; shares compounds with TMEM16A inh; ionomycin; YFP ratio F(max-min)/F0 at 10 µM; 2,300 tested, under 10 active; AID 652233, 2013;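 active means yellow fluorescent protein signal ratio exceeding the buffer control mean by over 5 SD of those controls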;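 further: ratio is mean of duplicate wells from kinetic YFP trace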
ClC-1 rat inh = ClC-1 chloride channel inhibition, selectivity assay for TMEM16A inhibitor project, cell-based, voltage-dependent ClC-1 | shares compounds with TMEM16A inh | CHO ClC-1-YFP, iodide influx fluorescence quench; iodide control reads 0, buffer control 100 | ratio percent, % at 10 µM | 2,300 tested, under 10 active;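 active means duplicate-mean ratio percent above the mean of iodide-only control wells, which defines zero, plus 5 of their SD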;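 further: higher percent means stronger block of ClC-1 iodide influx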
Target sequence (P35524 whole entry, looked up): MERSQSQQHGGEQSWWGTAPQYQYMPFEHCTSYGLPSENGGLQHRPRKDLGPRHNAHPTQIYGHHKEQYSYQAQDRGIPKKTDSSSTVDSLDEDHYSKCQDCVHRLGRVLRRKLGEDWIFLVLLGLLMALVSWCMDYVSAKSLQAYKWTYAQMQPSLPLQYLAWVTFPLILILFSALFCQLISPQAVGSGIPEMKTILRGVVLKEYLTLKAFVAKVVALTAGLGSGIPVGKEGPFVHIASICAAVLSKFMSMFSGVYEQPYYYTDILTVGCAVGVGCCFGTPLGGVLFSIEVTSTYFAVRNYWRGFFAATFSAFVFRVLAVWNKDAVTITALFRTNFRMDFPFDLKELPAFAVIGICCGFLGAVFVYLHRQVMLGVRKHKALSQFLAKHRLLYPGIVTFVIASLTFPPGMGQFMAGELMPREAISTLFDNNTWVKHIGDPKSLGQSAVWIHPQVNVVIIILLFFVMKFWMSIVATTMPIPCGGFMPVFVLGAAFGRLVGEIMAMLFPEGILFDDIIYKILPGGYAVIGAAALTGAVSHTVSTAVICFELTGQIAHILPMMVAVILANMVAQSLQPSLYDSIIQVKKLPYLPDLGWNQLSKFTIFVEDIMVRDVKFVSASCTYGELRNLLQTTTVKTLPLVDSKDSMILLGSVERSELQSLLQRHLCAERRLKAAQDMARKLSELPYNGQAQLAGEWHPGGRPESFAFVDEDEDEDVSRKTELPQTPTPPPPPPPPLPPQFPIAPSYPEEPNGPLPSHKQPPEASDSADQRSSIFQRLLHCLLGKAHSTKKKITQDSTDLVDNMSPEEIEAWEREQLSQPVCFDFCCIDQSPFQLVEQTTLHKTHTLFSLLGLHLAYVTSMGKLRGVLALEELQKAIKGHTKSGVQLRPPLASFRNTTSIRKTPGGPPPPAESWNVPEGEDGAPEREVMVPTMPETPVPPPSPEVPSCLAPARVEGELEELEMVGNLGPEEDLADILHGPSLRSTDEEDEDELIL
Starred values were filed as active, the others as inactive; i = inactive; nt = no result shown. An excerpt weighted towards active compounds, which were near 2.3% of everything screened.

SMILES	CHT inh	TMEM16A inh	ANO1 activ	CHT PAM	TMEM16A reconf	TMEM16A Ca cntr	YFP-HEK293 quench	ClC-1 rat inh
COC(=O)c1cc(CSc2nc3ccccc3[nH]2)oc1C	i	25*	i	i	22%*	i	-0.74	-12
Cc1ccc2nc(Cl)c(CN(Cc3cccs3)C(=O)C3CC3)cc2c1	i	i	i	i	nt	nt	nt	nt
O=C(Nc1cc(S(=O)(=O)N2CCCCCC2)ccc1OCC(F)(F)F)c1cnccn1	nt	nt	i	nt	nt	nt	nt	nt
CCCCCOC(=O)C1C(c2ccccc2)C(C(=O)O)C1c1ccccc1 (stereo not given)	i	25*	i	i	i	i	-1.3	-5
Cc1nc2cc(-c3ccsc3-n3c(C)ccc3C)[nH]n2c(=O)c1Cl	i	100*	i	i	20%*	i	-0.91	-14
Cc1ccc(NC(=O)CSCC(=O)Nc2nnc(C3CC3)s2)cc1	i	i	i	i	nt	nt	nt	nt
Cc1ccc(-c2nc3ccc(C(=O)O)cc3nc2-c2ccc(C)cc2)cc1	i	25*	i	i	i	i	-1.1	-18
CCc1ccc2nc(/N=C(\N)NC(=O)c3ccccc3)nc(C)c2c1	i	i	i	i	nt	nt	nt	nt
CSc1ccc(C2NC(=O)c3c(sc4c3CCN(C)C4)N2)cc1 (stereo not given)	i	i	i	i	i	i	-0.53	-6
CCCN(CCC)C(=O)Cn1c(=O)c2sccc2n2c(=S)sc(-c3ccccc3)c12	i	i	i	i	nt	nt	nt	nt
CC(C)(C)C(=O)Nc1sc(-c2ccccc2)cc1C(=O)O	i	i	i	i	nt	nt	nt	nt
COCCn1c(SCC(=O)Nc2ccc(NC(C)=O)cc2)nc2ccccc2c1=O	i	i	i	i	nt	nt	nt	nt
O=c1c(C/C=C/c2ccccc2)c(O)ccn1Cc1ccc(Cl)cc1Cl	i	100*	i	i	i	i	-0.78	-18
CCCC1=NN2C(=N)/C(=C\c3cc(C)n(Cc4ccccc4)c3C)C(=O)N=C2S1	i	i	i	i	nt	nt	nt	nt
COCCN(C(=O)Cn1nnc2ccccc21)C(C(=O)NC1CCCC1)c1ccc(OC)cc1OC (stereo not given)	i	i	i	i	nt	nt	nt	nt
CCOc1ccc(NC(=O)C2CCC(C)(C(=O)O)C2(C)C)cc1 (stereo not given)	i	25*	i	i	i	i	-1.1	-6
CC(C)c1ccc(C(=O)Nc2ccc(CN3CCOCC3)cc2)cc1	i	100*	i	i	i	i	-1.1	-14
COc1ccc(Cc2nc(-c3ccc(-n4cccc4)cc3)no2)cc1OC	i	100*	i	i	i	i	-1.2	0
Cc1ccc(C(=O)O/N=C2\CC3CCC2(C)C3(C)C)cc1 (stereo not given)	i	25*	i	i	i	i	-1.1	-4
CCC1CCCCN1C1Sc2ccc(C(=O)OC)cc2NC1=O (stereo not given)	i	25*	i	i	i	i	-1.2	-9
CCOc1ccc(Br)cc1S(=O)(=O)N1CC(C)OC(C)C1 (stereo not given)	i	100*	i	i	i	i	-1.1	-10
CCc1nnc(NC(=O)c2ccc(COc3cccc(C)c3)o2)s1	i	i	i	i	nt	nt	nt	nt
Cc1cccc(NC(=O)c2ccc(CN3CCN(Cc4ccccc4)CC3)cc2)c1	i	25*	i	i	i	i	-0.87	-12
CC(=O)Nc1nn(C)c2nc3ccc(C)cc3cc12	i	i	i	i	nt	nt	nt	nt
O=C(Nc1cc(S(=O)(=O)N2CCOCC2)ccc1Cl)c1ccc(=O)[nH]c1	nt	nt	i	nt	nt	nt	nt	nt
SMILES	CHT inh	TMEM16A inh	ANO1 activ	CHT PAM	TMEM16A reconf	TMEM16A Ca cntr	YFP-HEK293 quench	ClC-1 rat inh
CCc1nnc2sc(-c3ccc(NC(=O)CSc4ccc(Cl)cc4)cc3)nn12	i	i	i	i	i	i	-1.1	0
CC(C)(C)C(=O)NNC(=O)C1CC1(c1ccccc1)c1ccccc1 (stereo not given)	i	i	i	i	nt	nt	nt	nt
CC(Oc1ccccc1)C(=O)Nc1nnc(S(=O)(=O)Nc2ccccc2)s1 (stereo not given)	i	100*	i	i	i	i	-0.83	-10
CSc1ccc(CN(C)C(=O)COc2ccc(C(=O)c3ccccc3)cc2)cc1	i	100*	i	i	i	i	-1.3	-7
COc1ccc(CCC(=O)NNC(=O)c2ccccn2)cc1OC	nt	nt	i	nt	nt	nt	nt	nt
CCC(C)C(NC(=O)C1CCC(C)CC1)C(=O)Nc1cc(OC)ccc1OC (stereo not given)	i	25*	i	i	i	i	-1.1	-6
CC(C)(C)c1ccc(-c2noc(CCC(=O)Nc3cccnc3)n2)cc1	i	100*	i	i	18%*	i	-0.92	-6
Cc1ccc(CNC(=O)CN(C(=O)C2(C)CC(=O)N=C3C=CC=CN32)c2ccccc2F)cc1 (stereo not given)	i	i	i	i	nt	nt	nt	nt
COc1ccc2cc(CN(Cc3cccnc3)S(=O)(=O)c3ccccc3)c(=O)[nH]c2c1	i	100*	i	i	i	i	-0.86	-6
C=CCOc1ccc(/C=C/C(=O)OCC(=O)Nc2c(C)n(C)n(-c3ccccc3)c2=O)cc1	i	i	i	i	nt	nt	nt	nt
O=C(NNC(=O)c1cccc2ccccc12)c1cccc(Cl)c1	nt	nt	i	nt	nt	nt	nt	nt
CC(=O)/C(C#N)=C1\NC(=O)C(Cc2cc(Cl)ccc2Cl)S1 (stereo not given)	i	100*	i	i	46%*	i	-1.1	-12
S=C(Nc1ccccc1)Nc1ccc(Cl)cc1Cl	i	i	i	i	nt	nt	nt	nt
COc1cccc(/C=N/NC(=O)CSc2nnc(C)n2-c2ccccc2)c1O	i	i	i	i	nt	nt	nt	nt
COc1ccccc1CSc1nc2c(c(=O)n(C)c(=O)n2C)n1C	nt	nt	i	nt	nt	nt	nt	nt
COc1ccc(Cl)cc1NC(=O)COC(=O)C1CCCCC1	nt	nt	i	nt	nt	nt	nt	nt

Source: PubChem BioAssay (Johns Hopkins Ion Channel Center)
